About 83,000 compounds went through this panel and 20% of them were active in at least one assay; those are over-represented in the sample as a whole.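 The endpoint reported here, percent growth, reads 100 for growth as untreated, 0 for no net growth and -100 for all cells dead.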 Unmarked numbers belong to inactive results. The source made the active and inactive calls. How the source made its calls: active means growth percent below 10; inactive means the rest.

This passage reports growth results from PubChem BioAssay (NCI).

Some test systems named below: T-47D breast; MDA-MB-435 melanoma; MCF7 breast; HCT-116 colon; HCC-2998 colon; KM12 colon; BT-549 breast; SW-620 colon.
What all share (experiment): NCI-60 one-dose screen, 48 h (100 = growth as untreated, 0 = no growth, -100 = all killed)
Settings in all cases: 10 µM unless noted

Regarding `CCC(C)[C@H](NC(=O)NC(=O)NC(=O)CI)C(=O)OC` (some centres not stated), the growth is 38.5% with T-47D breast; 69.5% in the test with MDA-MB-435 melanoma; 42.1% with MCF7 breast; 65.2% in the test with HCT-116 colon; 103% with HCC-2998 colon; 100% in the test with KM12 colon.
Consider `CCN(CC)CCS(=O)(=O)CCNc1ccnc2cc(Cl)ccc12`, for which the growth with BT-549 breast was -0.495% (active); in the test with MDA-MB-435 melanoma it was 3.99% (active); in the test on SW-620 colon, 7.17% (active); in the test on MCF7 breast, 26.9%; in the test on HCT-116 colon, 6.59% (active); in the test on HCC-2998 colon it was -13.5% (active). Moreover, the growth with KM12 colon is -24.5% (active).
In the case of `O=C(NCCO)c1cccnc1`, the growth was 108% in the test on BT-549 breast; 106% in the test with MDA-MB-435 melanoma; 96.1% with SW-620 colon; 98.5% with MCF7 breast; 99% in the test on HCT-116 colon; 103% in the test with HCC-2998 colon.
Take `Cc1cc[n+](CCCCCCCCCC[n+]2ccc(C)cc2)cc1`: the growth in the test with BT-549 breast was 101%; in the test with MDA-MB-435 melanoma, 102%; in the test on SW-620 colon, 103%; in the test with MCF7 breast, 93.6%; in the test with HCT-116 colon, 96.4%.
As to `C=CCCC1(C)NC(=O)NC1=O` (configuration not stated), the growth with BT-549 breast is 100%; in the test on MDA-MB-435 melanoma, 99.4%; in the test on SW-620 colon, 102%; in the test with MCF7 breast it was 92.4%; with HCT-116 colon, 96.6%; in the test on HCC-2998 colon it was 104%.
For `O=C1NC(=O)C(Cc2ccccc2)(Cc2ccccc2)N1`, the growth in the test on BT-549 breast is 90.4%; with MDA-MB-435 melanoma, 96.4%; in the test on SW-620 colon, 101%; with MCF7 breast it was 96.2%; in the test with HCT-116 colon, 90.9%; with HCC-2998 colon it was 104%.
For `Cc1ccc(N)c(O)c1`, the growth in the test with T-47D breast was 94.1%; with MDA-MB-435 melanoma, 102%; in the test with SW-620 colon, 92.2%; in the test on HCT-116 colon it was 85.2%; with HCC-2998 colon, -4.78% (active); with KM12 colon, 99.5%.
For `CC1(C(=O)O)CCC(N)(C(=O)O)C1(C)C` (configuration not stated), the growth with T-47D breast was 98.4%; in the test with MDA-MB-435 melanoma, 115%; in the test with MCF7 breast it was 99.5%; in the test with HCT-116 colon, 110%; in the test on HCC-2998 colon it was 120%; in the test on KM12 colon, 111%.
As to `O=C(NCc1ccc(Cn2c(=O)sn(-c3ccccc3)c2=O)cc1)OCc1ccc2c(Br)cc(Br)c(O)c2n1`, the growth was -49.8% (active) in the test with T-47D breast; -77.6% (active) with MDA-MB-435 melanoma; -71.8% (active) with HCT-116 colon; -80% (active) in the test on HCC-2998 colon; -61.8% (active) in the test with KM12 colon.
Consider `C=C(C)[C@@H]1CC[C@]2(C(N)=O)CC[C@]3(C)[C@H](CC[C@@H]4[C@@]5(C)C/C(=C/c6cccnc6)C(=O)C(C)(C)[C@@H]5CC[C@]43C)[C@@H]12`, for which the growth with BT-549 breast was 14.1% [100 µM]; with MDA-MB-435 melanoma it was 0.0948% [100 µM] (active); with SW-620 colon it was 3.53% [100 µM] (active); in the test with MCF7 breast, 10.8% [100 µM]; in the test on HCT-116 colon, 5.4% [100 µM] (active); in the test on HCC-2998 colon, -15.9% [100 µM] (active). Further, in the test with KM12 colon, the growth is -3.05% [100 µM] (active).
Regarding `CC(C)[N+](C)(C)CC(O)COc1cccc2ccccc12` (configuration not stated), the growth is 112% with BT-549 breast; 118% in the test with MDA-MB-435 melanoma; 99.7% in the test on SW-620 colon; 102% in the test on MCF7 breast; 113% with HCT-116 colon; 101% in the test with HCC-2998 colon. Further, the growth in the test on KM12 colon was 96.1%.
On to `COc1ccc(C(C(=O)O)c2ccc(OC)cc2)cc1`, for which the growth with T-47D breast is 118%; with MDA-MB-435 melanoma, 115%; in the test with MCF7 breast, 101%; in the test on HCT-116 colon, 108%; in the test with HCC-2998 colon, 116%; with KM12 colon, 111%.
For `CC(C)=CC/C=C(/C)[C@H]1CC[C@]2(C)[C@@H]1CC[C@@H]1[C@@]3(C)CC/C(=N/O)C(C)(C)[C@@H]3CC[C@]12C`, the growth in the test with BT-549 breast is 61.5% [100 µM]; with MDA-MB-435 melanoma, 52.2% [100 µM]; with SW-620 colon, 61.3% [100 µM]; with MCF7 breast, 36.1% [100 µM]; in the test with HCT-116 colon, 24.1% [100 µM]; in the test with HCC-2998 colon, 69.5% [100 µM]. The growth in the test on KM12 colon was 51.6% [100 µM].
Consider `CC(C)[C@H]1COC(=O)N1[C@@H]1C(=O)N([C@@H](CCC(=O)N2CCN(C3CCCC3)CC2)C(=O)N[C@@H]2CCCc3ccccc32)[C@@H]1/C=C/c1cccc(Cl)c1`, for which the growth with T-47D breast is 61.4%; in the test on MDA-MB-435 melanoma, 32.7%; in the test on MCF7 breast, 34.7%; with HCT-116 colon it was 32.7%; in the test with HCC-2998 colon, 51.8%; in the test on KM12 colon it was 48.8%.
Regarding `COc1ccc(NCc2cn(-c3ccc(C(=O)O)cc3)nc2-c2ccc(C(=O)O)cc2)cc1C(F)(F)F`, the growth in the test with BT-549 breast is 98%; in the test with MDA-MB-435 melanoma it was 101%; in the test with SW-620 colon, 97.2%; in the test on MCF7 breast, 96.1%; with HCT-116 colon, 104%; in the test with HCC-2998 colon, 104%. Besides, the growth in the test on KM12 colon is 102%.
In the case of `O=C1CC(c2ccc3c(c2)OCO3)Nc2ccccc21` (configuration not stated), the growth was 42.2% in the test with BT-549 breast; -22.6% (active) with MDA-MB-435 melanoma; 19.2% in the test with SW-620 colon; 15.9% with MCF7 breast; 17% in the test on HCT-116 colon; 35.3% in the test on HCC-2998 colon. In addition, the growth in the test with KM12 colon is 17.1%.
For the compound `CC(C)c1ccc(C(=O)Nc2sc3c(c2C#N)CCC(=O)C3)cc1`, the growth with BT-549 breast is -9.76% (active); with MDA-MB-435 melanoma, -14.4% (active); in the test with SW-620 colon it was -19.1% (active); in the test with MCF7 breast, 4.86% (active); in the test with HCT-116 colon it was -2.81% (active); with HCC-2998 colon, 20.7%. For the same compound, the growth with KM12 colon is 5.49% (active).
